# Data: PMC11062922 (Nature Chemical Biology, 2023)
# Read-outs that look alike come from different tables or passages of the source.
# Legend:
# PIK3C2A = test system: PIK3C2A; parameters: species or system human, MV4-11 + K-562 + COLO205 + SK-N-BE2 + OVCAR-8; details: read-out: apparent Kd; compound concentrations: 100 nM and 1000 nM (sheet 'Samples'), CATDS: 5.6745724082573501E-2; n = 1
# PIK3C2B = test system: PIK3C2B; parameters: species or system human, MV4-11 + K-562 + COLO205 + SK-N-BE2 + OVCAR-8; details: read-out: apparent Kd; compound concentrations: 100 nM and 1000 nM (sheet 'Samples'), CATDS: 8.3411679268076702E-2; n = 1
# PIM2 = test system: PIM2; parameters: species or system human, MV4-11 + K-562 + COLO205 + SK-N-BE2 + OVCAR-8; details: read-out: apparent Kd; compound concentrations: 100 nM and 1000 nM (sheet 'Samples'), CATDS: 5.9438014075045897E-2; n = 1
# PIP4K2C = test system: PIP4K2C; parameters: species or system human, MV4-11 + K-562 + COLO205 + SK-N-BE2 + OVCAR-8; details: read-out: apparent Kd; compound concentrations: 100 nM and 1000 nM (sheet 'Samples'), CATDS: 1; n = 1
# PIM3 = test system: PIM3; parameters: species or system human, MV4-11 + K-562 + COLO205 + SK-N-BE2 + OVCAR-8; details: read-out: apparent Kd; compound concentrations: 100 nM and 1000 nM (sheet 'Samples'), CATDS: 1; n = 1
# STK26 = test system: STK26; parameters: species or system human, MV4-11 + K-562 + COLO205 + SK-N-BE2 + OVCAR-8; details: read-out: apparent Kd; compound concentrations: 100 nM and 1000 nM (sheet 'Samples'), CATDS: 0.52714165558765103; n = 1
# PDGFRB = test system: PDGFRB; parameters: species or system human, MV4-11 + K-562 + COLO205 + SK-N-BE2 + OVCAR-8; details: read-out: apparent Kd; compound concentrations: 100 nM and 1000 nM (sheet 'Samples'), CATDS: 0.36710217729011002; n = 1
# RET = test system: RET; parameters: species or system human, MV4-11 + K-562 + COLO205 + SK-N-BE2 + OVCAR-8; details: read-out: apparent Kd; compound concentrations:100 nM and 1000 nM (sheet 'Samples'); n = 1
# RAB5C = test system: RAB5C; parameters: species or system human, MV4-11 + K-562 + COLO205 + SK-N-BE2 + OVCAR-8; details: read-out: apparent Kd; compound concentrations: 100 nM and 1000 nM (sheet 'Samples'), CATDS: 1; n = 1
# SMC4 = test system: SMC4; parameters: species or system human, MV4-11 + K-562 + COLO205 + SK-N-BE2 + OVCAR-8; details: read-out: apparent Kd; compound concentrations: 100 nM and 1000 nM (sheet 'Samples'), CATDS: 0.57123951593094102; n = 1
# ACOX1 = details: read-out: apparent Kd, n = 1
# AKT3 = details: read-out: apparent Kd, n = 1
# CDC42 = details: read-out: apparent Kd, n = 1
# CDK7 = details: read-out: apparent Kd, n = 1
# PIK3CD = details: read-out: apparent Kd, n = 1
# STK16 = details: read-out: apparent Kd, n = 1
# TTN = details: read-out: apparent Kd, n = 1
# RPS6KB1 = test system: RPS6KB1; parameters: species or system human, MV4-11 + K-562 + COLO205 + SK-N-BE2 + OVCAR-8; details: read-out: apparent Kd, n = 1
# RIOK2 = test system: RIOK2; parameters: species or system human, MV4-11 + K-562 + COLO205 + SK-N-BE2 + OVCAR-8; details: read-out: apparent Kd, compound concentrations: 100 nM and 1000 nM (sheet 'Samples'), n = 1
# Q6ZSR9 = Q6ZSR9 (human, UniProt Q6ZSR9); parameters: species or system MV4-11 + K-562 + COLO205 + SK-N-BE2 + OVCAR-8; details: read-out: apparent Kd, n = 1
# Q6ZSR9, sequence (Q6ZSR9 whole entry, looked up): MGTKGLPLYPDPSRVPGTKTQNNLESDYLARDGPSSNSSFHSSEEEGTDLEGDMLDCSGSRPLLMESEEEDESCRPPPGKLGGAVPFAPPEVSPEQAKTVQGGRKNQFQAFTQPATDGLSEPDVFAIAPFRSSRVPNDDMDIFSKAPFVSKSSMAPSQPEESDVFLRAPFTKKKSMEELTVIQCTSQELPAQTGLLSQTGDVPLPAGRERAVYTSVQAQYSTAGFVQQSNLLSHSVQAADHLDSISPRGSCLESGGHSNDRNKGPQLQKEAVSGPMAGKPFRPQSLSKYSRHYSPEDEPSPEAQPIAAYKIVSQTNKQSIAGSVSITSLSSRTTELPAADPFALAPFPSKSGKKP
# [1] = compound concentrations:100 nM and 1000 nM (sheet 'Lestaurtinib' of Supplementary Table 1),run:Lestaurtinib_02339_R2,Plate:MR001
# [2] = compound concentrations:100 nM and 1000 nM (sheet 'Samples')
compound,measurement,setting,value
Nc1ncc(-c2ccc3nccc(-c4ccncc4)c3c2)cc1S(=O)(=O)N1CCCCC1 [GSK1693850A],potency estimated from few doses,PIK3C2A,2320 nM
same,potency estimated from few doses,PIK3C2B,483 nM
same,potency estimated from few doses,PIM2,1790 nM
COc1cc(Nc2nccc(N3CCC(NC(=O)C(C)c4ccc(Cl)cc4)C3)n2)cc(OC)c1OC (stereo not drawn) [GSK1379757A],potency estimated from few doses,PIP4K2C,1640 nM
CCSc1ccc(-c2nc3n(c2-c2ccncc2)CCC3)cc1.CCSc1ccc(-c2nc3n(c2-c2ccncc2)CCC3)cc1.Cl.Cl [SKF-106164-A2],potency estimated from few doses,PIM3,1300 nM
Cn1ccc(-c2cccc(Nc3ccnc4cc(-c5nccs5)ccc34)c2)n1 [GW525701_KCGS],potency estimated from few doses,STK26,1370 nM
O=C(NCCNc1ccnc(Nc2ccc(F)cc2)n1)Nc1ccccc1F [GSK1379880A],potency estimated from few doses,PDGFRB,1450 nM
Cl.O=C(Nc1ccc(Oc2ccc3[nH]c(NC(=O)c4ccccc4)nc3c2)cc1)Nc1cc(C(F)(F)F)ccc1F [GW709042A],potency estimated from few doses,RET,1420 nM
Fc1ccc(-c2c(-c3ccncc3)n(CCN3CCOCC3)c3cccnc23)cc1 [RO1154507-000],potency estimated from few doses,RAB5C,223 nM
CCCNC(=O)Nc1ccc(N(C)c2ccnc(NC3CC3)n2)cc1 [GW818933X],potency estimated from few doses,SMC4,1120 nM
Lestaurtinib,potency estimated from few doses,"ACOX1; compound concentrations:100 nM and 1000 nM (sheet 'Lestaurtinib' of Supplementary Table 1),run:Lestaurtinib_02364_R2,Plate:MR002",1360 nM
same,potency estimated from few doses,"ACOX1; compound concentrations:100 nM and 1000 nM (sheet 'Lestaurtinib' of Supplementary Table 1),run:Lestaurtinib_02624_R1,Plate:MR020",1670 nM
same,potency estimated from few doses,AKT3; [1],1910 nM
same,potency estimated from few doses,"AKT3; compound concentrations:100 nM and 1000 nM (sheet 'Lestaurtinib' of Supplementary Table 1),run:Lestaurtinib_03172_R3,Plate:MR031",1540 nM
same,potency estimated from few doses,"CDC42; compound concentrations:100 nM and 1000 nM (sheet 'Lestaurtinib' of Supplementary Table 1),run:Lestaurtinib_02437_R1,Plate:MR007",1440 nM
same,potency estimated from few doses,"CDC42; compound concentrations:100 nM and 1000 nM (sheet 'Lestaurtinib' of Supplementary Table 1),run:Lestaurtinib_02765_R3,Plate:MR026",1440 nM
same,potency estimated from few doses,"CDK7; compound concentrations:100 nM and 1000 nM (sheet 'Lestaurtinib' of Supplementary Table 1),run:Lestaurtinib_02487_R1,Plate:MR012",132 nM
same,potency estimated from few doses,"CDK7; compound concentrations:100 nM and 1000 nM (sheet 'Lestaurtinib' of Supplementary Table 1),run:Lestaurtinib_02496_R2,Plate:MR013",1590 nM
same,potency estimated from few doses,PIK3CD; [1],190 nM
same,potency estimated from few doses,"PIK3CD; compound concentrations:100 nM and 1000 nM (sheet 'Lestaurtinib' of Supplementary Table 1),run:Lestaurtinib_02577_R3,Plate:MR016",12.4 nM
same,potency estimated from few doses,"STK16; compound concentrations:100 nM and 1000 nM (sheet 'Lestaurtinib' of Supplementary Table 1),run:Lestaurtinib_02422_R1,Plate:MR006",1430 nM
same,potency estimated from few doses,"STK16; compound concentrations:100 nM and 1000 nM (sheet 'Lestaurtinib' of Supplementary Table 1),run:Lestaurtinib_03260_R1,Plate:MR033",1340 nM
same,potency estimated from few doses,"TTN; compound concentrations:100 nM and 1000 nM (sheet 'Lestaurtinib' of Supplementary Table 1),run:Lestaurtinib_02364_R1,Plate:MR002",1910 nM
same,potency estimated from few doses,"TTN; compound concentrations:100 nM and 1000 nM (sheet 'Lestaurtinib' of Supplementary Table 1),run:Lestaurtinib_02606_R2,Plate:MR019",737 nM
Nc1nonc1-c1nc2cnccc2n1C1CC1 [SB-736302],potency estimated from few doses,"RPS6KB1; compound concentrations: 100 nM and 1000 nM (sheet 'Samples'), CATDS: 0.26812352090996999",794 nM
COc1ccc2ncn(-c3cc(O[C@H](C)c4ccccc4C(F)(F)F)c(C(N)=O)s3)c2c1 [GSK317315A],potency estimated from few doses,RIOK2; CATDS: 0.34769297632871299,1940 nM
COC[C@H](NC1=NC(=O)/C(=C/c2ccc3ncccc3c2)S1)c1ccccc1 [RO4595946-000],potency estimated from few doses,"Q6ZSR9; compound concentrations: 100 nM and 1000 nM (sheet 'Samples'), CATDS: 1",1580 nM
Cl.c1ccc(Oc2ccc(Nc3ncc(-c4ccccc4)o3)cc2)cc1 [GW641155A],potency estimated from few doses,RIOK2; CATDS: 1,2140 nM
CCn1c(-c2nonc2N)nc2cnc(Oc3cccc(NC(=O)c4ccc(N(C)C)cc4)c3)cc21 [GSK248233A],potency estimated from few doses,Q6ZSR9; [2],2120 nM
same,potency estimated from few doses,RPS6KB1; [2],978 nM
